According to PubChem BioAssay (NCI):
The panel holds about 83,000 compounds, 20% with a hit somewhere; the sample as a whole holds those more often.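 In brief: 96-well plates, 48 h treatment, single concentration, percent growth endpoint.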 Values without a mark were called inactive. Activity calls are given as the source filed them. The calls were made as follows: active = growth percent below 10; inactive = the rest.

What was measured:
Assay in all cases: NCI-60 one-dose screen, 48 h (100 = growth as untreated, 0 = no growth, -100 = all killed)
Settings in all cases: 10 µM unless noted
T-47D breast = system: T-47D breast
BT-549 breast = system: BT-549 breast
MDA-MB-435 melanoma = system: MDA-MB-435 melanoma
SW-620 colon = system: SW-620 colon
MCF7 breast = system: MCF7 breast
HCT-116 colon = system: HCT-116 colon
HCC-2998 colon = system: HCC-2998 colon
KM12 colon = system: KM12 colon

| Structure (SMILES) | growth (T-47D breast) | growth (BT-549 breast) | growth (MDA-MB-435 melanoma) | growth (SW-620 colon) | growth (MCF7 breast) | growth (HCT-116 colon) | growth (HCC-2998 colon) | growth (KM12 colon) |
| --- | --- | --- | --- | --- | --- | --- | --- | --- |
| COc1cc(/C=C/C(=O)c2ccc(F)cc2)ccc1OCCCCOc1ccc(/C=C/C(=O)c2c(C)nc3ccccc3c2C)cc1OC | 92.7% | 154% | 94.4% | 102% | 80.1% | 90.8% | 100% | 111% |
| CC1=C([Se]CC(OC(=O)CC[Se]c2ccccc2)C(=O)NC(C)(C)C)C(=O)c2ccccc2C1=O (stereo not given) | -54.5% (active) | -89% (active) | -61.7% (active) | -76.9% (active) | -54.7% (active) | -61.9% (active) | -87.2% (active) | -92.3% (active) |
| COC(=O)/C=C1/SC(=Nc2ccc(C(F)(F)F)cc2)N(CCc2c[nH]c3ccc(O)cc23)C1=O | 17.3% | -32.7% (active) | 24% | 3.9% (active) | 12.5% | -71.9% (active) | -61.4% (active) | 18.3% |
| CCOCCNC1=C(Cl)C(=O)c2ccccc2C1=O | 90.8% | 107% | 104% | 110% | 69.1% | 88.1% | 112% | 91.4% |
| CCCCCCCCCCCCCCCCCCOc1ccccc1CC(=O)OCC[N+](C)(C)C | 28.8% | 46.5% | 31.5% | 23.9% | 34% | 30.6% | 27.9% | -27.4% (active) |
| Oc1c(Br)cc(Br)c2ccc(Cn3cc(-c4ccc(C(F)(F)F)cc4)nn3)nc12 | 46.2% | 72.6% | 48.2% | -16.3% (active) | 27.9% | -0.0235% (active) | 117% | 104% |
| O=c1scc(-c2ccc(C(F)(F)F)cc2)s1 | 95.6% | 88.3% | 87.5% | 96.8% | 64.9% | 100% | 76.7% | 109% |
| CN(c1cc2ncc(=O)[nH]c2cc1NC(N)=NCc1ccc(Cl)cc1)C1CCCCC1 | 47.6% | 82% | 40.2% | 6.15% (active) | -44.2% (active) | 24.9% | -10.5% (active) | 28.7% |
| [O-]/[N+](=C\c1ccc(-n2cc(Cc3ccccc3Cc3cn(-c4ccc(/C=[N+](/[O-])c5ccccc5)cc4)nn3)nn2)cc1)c1ccccc1 | 93.8% | 83.3% | 109% | 102% | 90.6% | 91.2% | 104% | 98.8% |
| CC(C)(Sc1cc(C(C)(C)C)c(OC(=O)CCCC(=O)O)c(C(C)(C)C)c1)Sc1cc(C(C)(C)C)c(OC(=O)CCCC(=O)O)c(C(C)(C)C)c1 | 49.5% | 39.8% | 27.8% | 41.4% | 30% | 15.9% | 22.1% | 10.9% |
| CN(C)CC1CCC(CN(C)C)C1=O (stereo not given) | 106% | 110% | 121% | 86.9% | 93.7% | 93.9% | 114% | 115% |
| COC(=O)CC[C@H](C)[C@H]1CC[C@H]2[C@@H]3CC[C@@H]4CC5(CC[C@]4(C)[C@H]3CC(=O)[C@]12C)Nc1ccccc1NC5=NC(C)(C)C (stereo not given in full) | 82.3% | 95.4% | 85.1% | 69.7% | 58.5% | 28.3% | 107% | 83% |
| COc1ccc(-c2nc3cc(C(=O)NCc4ccccc4)ccc3n2C2CCCCC2)cc1 | 68.2% | 80.9% | 81.7% | 94.9% | 76.6% | 82.9% | 79.3% | 57.4% |
| Clc1ccc2c(c1)C(c1c[nH]c3ccccc13)(c1c[nH]c3ccccc13)CCO2 | -3.57% (active) | 77.2% | 94.9% | 87.4% | 103% | 56.5% | 112% | 78.2% |
| N=C(N)c1ccc(-c2ccc(-c3ccc(Cl)cc3Cl)s2)cc1 | 47.2% | 100% | -2.28% (active) | -52.1% (active) | -65.4% (active) | -60.1% (active) | -65.9% (active) | -87.3% (active) |
| CCN1CCN(C(=O)[C@]23CCC(C)(C)C[C@@H]2C2=CC[C@@H]4[C@@]5(C)CCC(=O)C(C)(C)[C@@H]5CC[C@@]4(C)[C@]2(C)CC3)CC1 | 56.4% | 58.6% | 33.9% | 31.8% | 39.9% | 19.1% | 62.8% | 41.2% |
| COc1ccc2c(c1OC)CO[C@@H]2[C@H]1c2c(cc3c(c2OC)OCO3)CCN1S(=O)(=O)c1cn(C)cn1 | 33.4% | 38.2% | -27.3% (active) | 25.4% | 16.9% | 14.4% | 11.7% | 11.3% |
| COC(=O)[C@]12CCC(C)(C)C[C@H]1[C@H]1/C(=N/OCCc3nn[nH]n3)C[C@@H]3[C@@]4(C)CC[C@H](OC(C)=O)C(C)(C)[C@@H]4CC[C@@]3(C)[C@]1(C)CC2 | 26% | 34.9% | 31.4% | 41.9% | 20.9% | 24.7% | 54.7% | 36.5% |
| O=C1c2c(c3c4ccccc4[nH]c3c3ccc4ccccc4c23)C(=O)N1CCN1CCOCC1 | 18.6% | 69.8% | 58.6% | 36.1% | 16.4% | 23.4% | 80% | 36.4% |
| O=S(=O)(NCCCNc1nccc(-c2c(-c3ccc(F)c(O)c3)nc3sccn23)n1)c1ccccc1 | 64.8% | 91.1% | 29.3% | 56.2% | 58.5% | 30.6% | 78.2% | 64.6% |
| O=C(NCCNc1nccc(Nc2ccc(S(=O)(=O)Nc3ccccn3)cc2)n1)c1cccc([N+](=O)[O-])c1 | 89% | 96.9% | 103% | 102% | 88.5% | 90.4% | 109% | 99% |
| COC(=O)c1c(C)c2n(c1C)C(=O)C(c1ccccc1)=C2 | 37.1% | 51.2% | 78.1% | 93% | 39% | 74.2% | 75.1% | 78.2% |
| OCCn1cc(-c2nc(-c3c[nH]c4ncccc34)cs2)c2cc(F)ccc21 | 35.2% | 68.7% | 5.03% (active) | 57.9% | 48.1% | 62.4% | 65.3% | 28.4% |
| CCOC(=O)n1ccn(C)c1=S | -28.3% (active) | 98.7% | 102% | 111% | 102% | 94.4% | 106% | 101% |
| Cc1nc2sc(C(=O)Nc3ccc(Br)cc3)c(N)c2cc1C(O)c1ccccc1 (stereo not given) | 45.6% | 71.1% | 1.03% (active) | 45.8% | 33.8% | 29.9% | 76.5% | 49.2% |
| N#Cc1nc(-c2ccccc2)oc1S(=O)(=O)N1CCN(c2ccccc2)CC1 | 91.1% | 90.8% | 86.3% | 64.1% | 51.5% | 44.9% | 102% | 104% |
| CC(C)=CC(=O)OCC(=O)O[C@@H]1C[C@]2(C(C)C)O[C@@]1(C)[C@@H]1CC[C@@H](C)[C@H]1[C@@H]2OC(=O)/C=C/c1ccccc1 | 65.1% | 37.7% | 91.7% | 87.1% | 71.5% | 72.2% | 90.7% | 89.4% |
| Oc1c(I)cc(I)cc1CNCCN(Cc1ccccn1)Cc1ccccn1 | -36% (active) | -33.6% (active) | -66.6% (active) | -42.5% (active) | -6.6% (active) | -45.1% (active) | -86.8% (active) | -38.9% (active) |
| Cc1[nH]c(=O)[nH]c(=O)c1Br | 108% | 108% | 102% | 102% | 95.6% | 106% | 87.8% | 108% |
| CC1CCc2c(C(=O)Nc3ncc(Cc4cccc([N+](=O)[O-])c4)s3)csc2C1 (stereo not given) | 27.8% | 46.6% | -42% (active) | 23.3% | 17.1% | 19% | 41.2% | 18.2% |
